aSyn 5UTR act: Activators via SNCA 5'UTR binding, MLPCN; alpha-synuclein 5'UTR reporter, activators screen; activity score, % (tested at 7.5 µM), hits read low; 7.1% of 300,000 active; AID 1814; in the data active = activity score below about -60%
* marks the source's active call; other numbers are inactive results. Not all results are given here.

Results for O=C(N/N=C1\CCc2ccccc21)c1ccc(O)cc1 ?
aSyn 5UTR act: -75*

What do the screens show for `Cc1cc2nc(-c3cccnc3SCC(=O)NCc3ccco3)[nH]c2cc1C`?
aSyn 5UTR act: -145*

Results for O=C(N/N=C/c1ccccc1Cl)c1ccc(F)cc1 ?
aSyn 5UTR act: -189*

How did C=CCNC(=O)c1ccc2c3n(nc2c1)-c1ccc(Cl)cc1CO3 do in these assays?
aSyn 5UTR act: -127*

Results for COc1cc(C(=O)NC(=S)NNC(=O)c2cnccn2)cc(OC)c1OC ?
aSyn 5UTR act: 79

Results for S=C(NCCc1ccccc1)NCc1cccs1 ?
aSyn 5UTR act: -74*

Results for CCOC(=O)c1sc2nccc(N(C)C)c2c1N=CNOCc1ccccc1 ?
aSyn 5UTR act: -92*

Results for Cc1ccc(N2CCN(C(=O)c3ccccc3NC(=O)c3ccccc3C(=O)O)CC2)cc1 ?
aSyn 5UTR act: -100*

What do the screens show for `CCN(CC)CC#CC(OC)(c1ccccc1)c1ccccc1`?
aSyn 5UTR act: -81*

What do the screens show for `CCn1cc([N+](=O)[O-])c(C(=O)Nc2nc3ccc(OC)cc3s2)n1`?
aSyn 5UTR act: -84*

What do the screens show for `CCN1CCN(C(=O)c2cc3ccc(OC)cc3[nH]2)CC1`?
aSyn 5UTR act: -135*

What do the screens show for `O=C(NC(=S)NCCc1ccccc1)c1ccco1`?
aSyn 5UTR act: -80*

What do the screens show for `CCOC(=O)C1(Cc2cccc(OC)c2)CCCN(C(=O)CCN2CCCO2)C1` (stereo not drawn)?
aSyn 5UTR act: -112*

What do the screens show for `CCn1nc(C)c(CNC(=O)Nc2ccc3c(c2)OCO3)c1C`?
aSyn 5UTR act: -70*

Results for C=CCNC(=S)NC(=O)c1ccc(C)c(Br)c1 ?
aSyn 5UTR act: -106*

What do the screens show for `O=C(c1cccs1)N1CCC(c2ccccc2)C1` (stereo not drawn)?
aSyn 5UTR act: -140*

How did O=C(CCS(=O)(=O)c1ccccc1)N(CCCN1CCOCC1)c1nc2ccccc2s1 do in these assays?
aSyn 5UTR act: -106*

Results for O=C(NC1CCCC1)c1cc2cc(Br)ccc2o1 ?
aSyn 5UTR act: -139*

Results for Cc1ccnc(NC(=O)CCC(=O)c2cccs2)c1 ?
aSyn 5UTR act: 84

Results for COc1ccc2c(c1OC)C(=O)N(c1cccc(C(F)(F)F)c1)C2 ?
aSyn 5UTR act: -192*

Results for CC(C)(C)C(=O)NC(=S)Nc1sc2c(c1C#N)CCCCC2 ?
aSyn 5UTR act: -106*

What do the screens show for `Cc1cc(C)nc(N/N=C/c2ccccc2)n1`?
aSyn 5UTR act: -73*

Results for CC(C)OC(=O)Cc1nc2sc(-c3ccccc3)cc2c(=O)[nH]1 ?
aSyn 5UTR act: -87*

Results for Nc1ccccc1SCC(=O)Nc1ccc2c(c1)OCCO2 ?
aSyn 5UTR act: -89*

What do the screens show for `CCN(CC)c1ccc(NC(=O)Nc2cccc3ccccc23)cc1`?
aSyn 5UTR act: -115*

Results for Cc1ccsc1C(=O)OCC(=O)NCCC1=CCCCC1 ?
aSyn 5UTR act: -81*

How did COc1cc(OC)cc(-c2cc3nc(C)cc(N4CCN(C(=O)c5ccco5)CC4)n3n2)c1 do in these assays?
aSyn 5UTR act: -70*

Results for Cc1cc(-c2ccc(Br)cc2)n[nH]1 ?
aSyn 5UTR act: -120*

How did C/C(=N\NC(=O)OC(C)(C)C)c1ccccc1Br do in these assays?
aSyn 5UTR act: -84*

How did Cc1cc(C(=O)N/N=C/C(Cl)=C/c2ccccc2)c(C)o1 do in these assays?
aSyn 5UTR act: -67*

Results for CC(C)NC(=S)NC(=O)/C=C/c1ccc(F)cc1 ?
aSyn 5UTR act: -64*

How did CC1CC(C)CN(S(=O)(=O)c2ccc(C(=O)NCCCn3ccnc3)cc2)C1 (stereo not drawn) do in these assays?
aSyn 5UTR act: 98

How did Cc1ccc(S(=O)(=O)CCC(=O)N(CCN2CCOCC2)c2nc3ccccc3s2)cc1 do in these assays?
aSyn 5UTR act: -75*

How did O=C(Cc1ccccc1[N+](=O)[O-])OCC(=O)c1c[nH]c2ccccc12 do in these assays?
aSyn 5UTR act: -69*

What do the screens show for `CCOC(=S)SCC(=O)Nc1nc(-c2ccc(Br)cc2)cs1`?
aSyn 5UTR act: 70

How did CCOc1ccc2nc(SCc3cccc(C)c3)nc(C)c2c1 do in these assays?
aSyn 5UTR act: -129*

What do the screens show for `CN(C)/C=C/C(=O)c1cnc(-c2ccccc2)s1`?
aSyn 5UTR act: -116*

What do the screens show for `Cc1ccc(C(=O)NCCn2cc(SCC(=O)Nc3cc(C)on3)c3ccccc32)cc1`?
aSyn 5UTR act: -78*

How did CCOC(=O)C(=O)N(Nc1ccc(C)cc1)c1ccc(C)cc1 do in these assays?
aSyn 5UTR act: -178*

How did Cc1cccc(N=C/C(C(=O)C(F)(F)F)=C(\O)c2ccco2)c1 do in these assays?
aSyn 5UTR act: -167*

How did O=[N+]([O-])c1ccccc1N/N=C/c1cccc(O)c1O do in these assays?
aSyn 5UTR act: -104*

How did O=C(CSc1nc2ccc(Cl)cc2[nH]1)c1cccs1 do in these assays?
aSyn 5UTR act: -113*

Results for Fc1ccc(/C=N/Nc2ncnc3nc[nH]c23)cc1F ?
aSyn 5UTR act: -74*

What do the screens show for `COc1ccc(-c2nnc(-c3ccccc3)o2)cc1OC`?
aSyn 5UTR act: -168*

What do the screens show for `COC(=O)C1=C(C)NC(C)=C(C(=O)OCC(C)C)C1c1ccccc1[N+](=O)[O-]` (stereo not drawn)?
aSyn 5UTR act: 71

Results for Cc1cccc2c1OCC/C2=N\NC(=O)COc1ccccc1Cl ?
aSyn 5UTR act: -79*

Results for COc1cc(NC(=O)C(C)C)ccc1NC(=O)c1cc2ccccc2o1 ?
aSyn 5UTR act: -166*

Results for FC(F)(F)c1cc(Cl)c2nc(-c3ccccc3)cn2c1 ?
aSyn 5UTR act: -80*

What do the screens show for `COc1ccc(NC(=O)CCn2cc(C)c3ccccc32)cc1`?
aSyn 5UTR act: -76*

What do the screens show for `Nc1cc(-c2ccccc2)ccc1O`?
aSyn 5UTR act: -118*

How did O=C(COc1ccc2ccccc2c1Br)Nc1ccncc1 do in these assays?
aSyn 5UTR act: -84*

Results for Cc1ccc2nc(-c3ccc(SCC(=O)N4CCc5ccccc54)nc3)[nH]c2c1 ?
aSyn 5UTR act: -388*

How did Cc1cc(-c2nnc(-c3cccc(Cl)c3)o2)no1 do in these assays?
aSyn 5UTR act: -171*

What do the screens show for `COc1ccc2cnn(-c3ccc(C)cc3)c(=O)c2c1OC`?
aSyn 5UTR act: -115*

Results for N#Cc1cc2c(nc1SCC(=O)N1CCOCC1)CCCCC2 ?
aSyn 5UTR act: -65*

How did O=C(CSCc1ccccn1)Nc1ccccc1 do in these assays?
aSyn 5UTR act: -70*

What do the screens show for `NC(=O)c1ccc(-n2nnnc2Oc2ccccc2C(=O)N2CCOCC2)cc1`?
aSyn 5UTR act: -108*

What do the screens show for `CCc1c(C)nc(Nc2nc(C)c3cc(OC)ccc3n2)[nH]c1=O`?
aSyn 5UTR act: -102*

Results for c1ccc2sc(-c3ccncc3)nc2c1 ?
aSyn 5UTR act: -111*

What do the screens show for `O=C(NCCn1ccc2ccccc21)c1ccc2c(c1)OCO2`?
aSyn 5UTR act: -108*

Results for Cc1ccc(CC(=O)c2ccc(Cl)cc2)cc1 ?
aSyn 5UTR act: -83*

What do the screens show for `CC(C)Oc1cccc(C(=O)NC(=S)Nc2cccnc2)c1`?
aSyn 5UTR act: -114*

What do the screens show for `CC(C)(C)C1C/C(=C/c2ccccn2)C(=O)/C(=C/c2ccccn2)C1` (stereo not drawn)?
aSyn 5UTR act: 103

Results for CCOC(=O)c1sc(NC(=O)c2ccc(Cl)s2)cc1C ?
aSyn 5UTR act: -196*

How did CN1CCN(c2ccc(-c3cccc(NC(=O)COc4ccccc4)c3)nn2)CC1 do in these assays?
aSyn 5UTR act: -70*

Results for CC(=O)Nc1nccc(-c2cc(-c3ccccc3)no2)n1 ?
aSyn 5UTR act: -180*

Screening results from PubChem.
